# Source: PubChem BioAssay AID1159580 (chemical genetic matrix, 2015)
# About 2,000 (36%) of roughly 5,500 compounds were called active. Another 18% or so got no clear call; they are omitted. This is one part of the list. Unmarked numbers belong to inactive results. Rule as the data show it: active = normalized growth mostly below about 0.91 (no sharp cut-off); inconclusive = no clear call, values can overlap the other calls; inactive = mostly above about 0.92.
# Assay: chemical genetic growth profiling, strain panel (AID 1159580);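 also: tested at 20 µM; growth read once vehicle control cultures reached saturation at 30 °C; 1 = growth at the plate median or of vehicle wells; lower values mean less growth of the strain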
# Conditions: S. cerevisiae deletion strains, growth OD
compound,measurement,setting,value
C=C1CCC2C(CC2(C)C)C(=C)CC/C1=N\O (stereo not drawn),normalized growth,"locus YAL013W, strain DEP1, hits give low values",1
same,normalized growth,"locus YAL021C, strain ccr4, hits give low values",1.04
same,normalized growth,"locus YAL026C, strain drs2, hits give low values",1.01
same,normalized growth,"locus YAL030W, strain snc1, hits give low values",1
same,normalized growth,"locus YBL061C, strain skt5, hits give low values",0.999
same,normalized growth,"locus YBR009C, strain hhf1, hits give low values",0.99
same,normalized growth,"locus YBR021W, strain FUR4, hits give low values",0.89
same,normalized growth,"locus YBR023C, strain chs3, hits give low values",1.01
same,normalized growth,"locus YBR171W, strain sec66, hits give low values",0.993
same,normalized growth,"locus YBR229C, strain ROT2, hits give low values",1.02
same,normalized growth,"locus YBR231C, strain swc5, hits give low values",1.01
same,normalized growth,"locus YBR279W, strain paf1, hits give low values",1.01
same,normalized growth,"locus YCL011C, strain gbp2, hits give low values",0.997
same,normalized growth,"locus YCL016C, strain dcc1, hits give low values",0.994
same,normalized growth,"locus YCL029C, strain bik1, hits give low values",0.983
same,normalized growth,"locus YCL061C, strain MRC1, hits give low values",0.992
same,normalized growth,"locus YCL069W, strain vba3, hits give low values",1.01
same,normalized growth,"locus YCR088W, strain abp1, hits give low values",1
same,normalized growth,"locus YDL005C, strain med2, hits give low values",0.994
same,normalized growth,"locus YDL035C, strain GPR1, hits give low values",0.87
same,normalized growth,"locus YDL040C, strain nat1, hits give low values",0.998
same,normalized growth,"locus YDL074C, strain BRE1, hits give low values",0.82
same,normalized growth,"locus YDL101C, strain DUN1, hits give low values",0.986
same,normalized growth,"locus YDL134C, strain PPH21, hits give low values",1.01
same,normalized growth,"locus YDL185W, strain tfp1, hits give low values",0.978
same,normalized growth,"locus YDL192W, strain arf1, hits give low values",0.884 (active)
same,normalized growth,"locus YDR001C, strain nth1, hits give low values",1
same,normalized growth,"locus YDR069C, strain doa4, hits give low values",0.995
same,normalized growth,"locus YDR101C, strain arx1, hits give low values",0.947
same,normalized growth,"locus YDR137W, strain rgp1, hits give low values",0.949
same,normalized growth,"locus YDR150W, strain NUM1, hits give low values",1.03
same,normalized growth,"locus YDR159W, strain sac3, hits give low values",0.977
same,normalized growth,"locus YDR162C, strain NBP2, hits give low values",0.735 (active)
same,normalized growth,"locus YDR195W, strain ref2",1.01
same,normalized growth,"locus YDR297W, strain sur2, hits give low values",1.01
same,normalized growth,"locus YDR318W, strain mcm21, hits give low values",0.911 (active)
same,normalized growth,"locus YDR334W, strain swr1, hits give low values",1
same,normalized growth,"locus YDR335W, strain msn5, hits give low values",1
same,normalized growth,"locus YDR388W, hits give low values",0.964
same,normalized growth,"locus YDR392W, strain spt3, hits give low values",0.839
same,normalized growth,"locus YDR502C, strain sam2, hits give low values",0.927
same,normalized growth,"locus YEL003W, strain gim4, hits give low values",1
same,normalized growth,"locus YEL037C, strain rad23, hits give low values",0.993
same,normalized growth,"locus YEL061C, strain CIN8 (second series), hits give low values",1.01
same,normalized growth,"locus YEL061C, strain CIN8, hits give low values",1.01
same,normalized growth,"locus YER015W, strain faa2, hits give low values",1.01
same,normalized growth,"locus YER016W, strain bim1, hits give low values",1
same,normalized growth,"locus YER110C, hits give low values",1.02
same,normalized growth,"locus YER111C, strain swi4, hits give low values",1
same,normalized growth,"locus YER155C, strain BEM2 (second series), hits give low values",1
same,normalized growth,"locus YER155C, strain BEM2, hits give low values",0.992
same,normalized growth,"locus YER167W, strain BCK2, hits give low values",0.915
same,normalized growth,"locus YFR010W, strain ubp6, hits give low values",1
same,normalized growth,"locus YGL078C, strain dbp3, hits give low values",0.922 (active)
same,normalized growth,"locus YGL086W, strain mad1, hits give low values",0.923 (active)
same,normalized growth,"locus YGL167C, strain pmr1, hits give low values",0.996
same,normalized growth,"locus YGL173C, strain kem1, hits give low values",1
same,normalized growth,"locus YGL227W, strain vid30, hits give low values",1
same,normalized growth,"locus YGL240W, strain doc1, hits give low values",1
same,normalized growth,"locus YGL248W, strain PDE1, hits give low values",1.02
same,normalized growth,"locus YGL253W, strain hxk2, hits give low values",1
same,normalized growth,"locus YGR078C, strain PAC10, hits give low values",0.954
same,normalized growth,"locus YGR135W, strain pre9, hits give low values",0.924
same,normalized growth,"locus YGR229C, strain SMI1, hits give low values",0.738 (active)
same,normalized growth,"locus YGR252W, strain gcn5, hits give low values",0.799
same,normalized growth,"locus YHR013C, strain ard1, hits give low values",1.04
same,normalized growth,"locus YHR027C, strain rpn1, hits give low values",0.999
same,normalized growth,"locus YHR030C, strain SLT2, hits give low values",0.983
same,normalized growth,"locus YHR079C, strain IRE1 (second series), hits give low values",0.962
same,normalized growth,"locus YHR094C, strain hxt1, hits give low values",0.998
same,normalized growth,"locus YHR129C, strain ARP1, hits give low values",0.992
same,normalized growth,"locus YHR142W, strain chs7, hits give low values",1
same,normalized growth,"locus YHR200W, strain rpn10, hits give low values",0.971
same,normalized growth,"locus YIL066C, strain RNR3, hits give low values",0.908
same,normalized growth,"locus YIL073C, strain SPO22, hits give low values",1.08
same,normalized growth,"locus YIL125W, strain kgd1, hits give low values",0.993
same,normalized growth,"locus YIR030C, strain dcg1, hits give low values",0.993
same,normalized growth,"locus YJL092W, strain hpr5, hits give low values",0.996
same,normalized growth,"locus YJL095W, strain BCK1 (second series), hits give low values",1
same,normalized growth,"locus YJL095W, strain BCK1, hits give low values",0.843
same,normalized growth,"locus YJL115W, strain asf1, hits give low values",0.998
same,normalized growth,"locus YJL129C, strain trk1, hits give low values",0.994
same,normalized growth,"locus YJL134W, strain LCB3, hits give low values",1.01
same,normalized growth,"locus YJL154C, strain vps35, hits give low values",1
same,normalized growth,"locus YJL164C, strain tpk1, hits give low values",1
same,normalized growth,"locus YJL166W, strain qcr8, hits give low values",1.01
same,normalized growth,"locus YJL168C, strain set2, hits give low values",0.998
same,normalized growth,"locus YJL187C, strain SWE1 (second series), hits give low values",0.973
